Assay results published in PubChem BioAssay (Tox21).
Records with an inconclusive call do not appear. The source made the active and inactive calls. Unless noted, the call rests on the fitted dose curve; in most records, active means well fitted curve in the direction sought with a large enough effect in the repeat runs; inconclusive means weak or mixed curves; inactive means no such curve, though single readings can be large; an effect the other way counts as inactive or inconclusive.

Columns and labels:
[1] = qHTS assay to identify small molecule agonists of the hypoxia (HIF-1) signaling pathway - cell viability counter screen (AID 1224844; calls by dose curve; further: nearly all actives have a fitted effect of over 50% in size)
Method in brief: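 Multiplexed with the HRE beta-lactamase assay, this viability read used CellTiter-Glo luminescence (30 min, RT) on HRE-bla ME-180 cells treated 17 hrs with compounds in 0.5% dialyzed FBS medium.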

[2] = qHTS assay to identify small molecule agonists of H2AX (AID 1224845; active means well fitted activation curve with a large enough effect in the signal ratio in the repeat runs, not every such curve was filed as active; the % refers to the signal ratio)
Method in brief: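 Wild-type CHO-K1 cells, plated overnight, exposed 3hr at 37C to 15 concentrations (0.76% DMSO final). Lysed, then HTRF anti-pH2AX (S139) cryptate and anti-H2AX-d2 antibodies, 24 hr room temperature; 665/620 nm emission read.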

[3] = qHTS assay to identify small molecule agonists of the hypoxia (HIF-1) signaling pathway (AID 1224846; active means well fitted activation curve with a large enough effect in the signal ratio in the repeat runs, not every such curve was filed as active; the % refers to the signal ratio)
Method in brief: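 Hypoxia-pathway activation was scored as increased beta-lactamase from an HRE-controlled reporter in ME-180 cells; plated at 2,000 cells per well with 0.5% dialyzed FBS, they were exposed 17 hrs to compounds and then given CCF4-AM.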

[4] = qHTS assay to identify small molecule agonists of H2AX - cell viability counter screen (AID 1224847; calls by dose curve; further: top concentration of the series differs between compounds; nearly all actives have a fitted effect of over 30% in size)
Method in brief: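 Compounds tested at 15 concentrations were incubated 3 hr at 37C with wild-type CHO-K1 cells; cellular ATP-based luminescence (CellTiter-Glo) indicated viability.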

[5] = qHTS assay to identify small molecule antagonists of the estrogen related receptor (ERR) signaling pathway from Tox21 library (AID 1224848); further: nearly all actives have a fitted effect of over 50% in size
Method in brief: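 ERR reporter cell line (from NTP) seeded 2,000 cells/well, rested 6 h at 37 C/5% CO2, then pin-dosed with compounds in DMSO. After 18 h at 37 C, ONE-Glo added; luminescence read after 30 min at room temperature.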

[6] = qHTS assay to identify small molecule agonists of the estrogen related receptor (ERR) signaling pathway from Tox21 library (AID 1224849; calls by dose curve; further: nearly all actives have a fitted effect of over 15% in size); settings: ERR reporter cell line, ONE-Glo luciferase, 18 h; at 92.4 µM (top of the series) unless noted
Method in brief: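 Six hours post-seeding at 37 C/5% CO2, ERR cells receive DMSO-solubilised compounds; after 18 h at 37 C, ONE-Glo reagent is applied and luminescence recorded.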

[7] = qHTS RealTime-Glo MT Cell Viability Assay in HepG2 cells - 24 hour (AID 1224867); further: nearly all actives have a fitted effect of over 50% in size
Method in brief: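 Luminescence read-out: viable HepG2 cells reduce a prosubstrate to a NanoLuc substrate, giving a signal proportional to live cell number. Reads taken at 0, 8, 16, 24, 32 and 40 h of compound exposure at 37 C.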

[8] = qHTS RealTime-Glo MT Cell Viability Assay in HEK293 cells - 32 hour (AID 1224868); further: top concentration of the series differs between compounds; nearly all actives have a fitted effect of over 50% in size
Method in brief: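 Nonlytic real-time viability readout: viable cells convert prosubstrate to NanoLuc substrate, giving luminescence proportional to live cell number. HEK293, 600 cells/well, compound added after 5 h, continuous culture at 37 C.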

[9] = A CellTox Green Cytotoxicity Assay to monitor cytotoxicity in HEK293 cells - 0 hour (AID 1224869); further: nearly all actives have a fitted effect of over 50% in size; further: potency means the concentration at half of the fitted maximal effect
Method in brief: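 Seeding of HEK293 cells together with cytotoxicity dye preceded a 5 h incubation at 37 C/5% CO2. Test compounds in DMSO were then added and fluorescence monitored across 40 h.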

[10] = qHTS RealTime-Glo MT Cell Viability Assay in HepG2 cells - 40 hour (AID 1224870); further: nearly all actives have a fitted effect of over 50% in size
Method in brief: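 HepG2 cells (600/well) mixed with RealTime-Glo MT reagent, settled 5 h at 37 C/5% CO2 before compound addition. Nonlytic NanoLuc luminescence from viable-cell prosubstrate reduction read repeatedly during 40 h treatment at 37 C.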
On the % scale 0 is the no-effect control and ±100 the full control effect.

CCOC(=O)CCC(C)=O
inactive: Potency [1] | outcome [2] | outcome [3] | Potency [4] | Potency [5] | activity change, positive = activation [6] 4.77% | Potency [7] | Potency [8] | Potency [9] | Potency [10]

C=C(C)C(=O)OCCCCCCCC(C)C
inactive: Potency [1] | outcome [2] | outcome [3] | Potency [4] | Potency [5] | activity change, positive = activation [6] 2.01% | Potency [7] | Potency [8] | Potency [9] | Potency [10]

Cc1ccc(C#N)cc1
inactive: Potency [1] | outcome [2] | outcome [3] | Potency [4] | Potency [5] | activity change, positive = activation [6] 1.46% | Potency [7] | Potency [8] | Potency [9] | Potency [10]

O=C[C@H](O)[C@@H](O)[C@H](O)[C@H](O)CO
inactive: Potency [1] | outcome [2] | outcome [3] | Potency [4] | Potency [5] | activity change, positive = activation [6] 3.09% | Potency [7] | Potency [8] | Potency [9] | Potency [10]

C[N+](C)(C)CC(O)CC(=O)[O-] (stereo not given)
inactive: Potency [1] | outcome [2] | outcome [3] | Potency [4] | Potency [5] | activity change, positive = activation [6] 3.63% [at 42.5 µM] | Potency [7] | Potency [8] | Potency [9] | Potency [10]

OCCOc1ccc(OCCO)cc1
inactive: Potency [1] | outcome [2] | outcome [3] | Potency [4] | Potency [5] | activity change, positive = activation [6] 2.76% | Potency [7] | Potency [8] | Potency [9] | Potency [10]

COC(=O)CCSCCC(=O)OC
inactive: Potency [1] | outcome [2] | outcome [3] | Potency [4] | Potency [5] | activity change, positive = activation [6] 1.8% | Potency [7] | Potency [8] | Potency [9] | Potency [10]

NS(=O)(=O)c1ccccc1Cl
inactive: Potency [1] | outcome [2] | outcome [3] | Potency [4] | Potency [5] | activity change, positive = activation [6] 2.78% | Potency [7] | Potency [8] | Potency [9] | Potency [10]

COc1ccc2c(c1)c(CC(=O)OCC(=O)O)c(C)n2C(=O)c1ccc(Cl)cc1
inactive: Potency [1] | outcome [2] | outcome [3] | Potency [4] | Potency [5] | activity change, positive = activation [6] 3.06% [at 42.5 µM] | Potency [7] | Potency [8] | Potency [9] | Potency [10]

O=C(O)COc1nn(Cc2ccccc2)c2ccccc12
inactive: Potency [1] | outcome [2] | outcome [3] | Potency [4] | Potency [5] | activity change, positive = activation [6] 0.25% [at 42.5 µM] | Potency [7] | Potency [8] | Potency [9] | Potency [10]

NC(=O)c1ccc(N)cc1
inactive: Potency [1] | outcome [2] | outcome [3] | Potency [4] | Potency [5] | activity change, positive = activation [6] 8.51% | Potency [7] | Potency [8] | Potency [9] | Potency [10]

CCCCNC(=O)NCCCC
inactive: Potency [1] | outcome [2] | outcome [3] | Potency [4] | Potency [5] | activity change, positive = activation [6] 12.5% | Potency [7] | Potency [8] | Potency [9] | Potency [10]

Cc1sccc1Br
inactive: Potency [1] | outcome [2] | outcome [3] | Potency [4] | Potency [5] | activity change, positive = activation [6] -1.02% [at 42.5 µM] | Potency [7] | Potency [8] | Potency [9] | Potency [10]

O=C(c1ccccc1)C1CCCCC1
inactive: Potency [1] | outcome [2] | outcome [3] | Potency [4] | Potency [5] | activity change, positive = activation [6] 3.6% | Potency [7] | Potency [8] | Potency [9] | Potency [10]

CCCCCCCCCCCCCCCCC
inactive: Potency [1] | outcome [2] | outcome [3] | Potency [4] | Potency [5] | activity change, positive = activation [6] -0.135% | Potency [7] | Potency [8] | Potency [9] | Potency [10]

O=C(O)Cc1ccc(CCNS(=O)(=O)c2ccc(Cl)cc2)cc1
inactive: Potency [1] | outcome [2] | outcome [3] | Potency [4] | Potency [5] | activity change, positive = activation [6] 0.244% [at 42.5 µM] | Potency [7] | Potency [8] | Potency [9] | Potency [10]

CCCc1cc(C(N)=S)ccn1
inactive: Potency [1] | outcome [2] | outcome [3] | Potency [4] | Potency [5] | activity change, positive = activation [6] -6.09% [at 42.5 µM] | Potency [7] | Potency [8] | Potency [9] | Potency [10]

CN(C)CCCSc1ccccc1NC(=O)/C=C/c1ccccc1
active: Potency [9] 16.9 µM
inactive: Potency [1] | outcome [2] | outcome [3] | Potency [4] | Potency [5] | activity change, positive = activation [6] 9.36% [at 42.5 µM] | Potency [7] | Potency [8] | Potency [10]

CC1(C)C(O)C(C)(C)C1O (stereo not given)
inactive: Potency [1] | outcome [2] | outcome [3] | Potency [4] | Potency [5] | activity change, positive = activation [6] 1.44% | Potency [7] | Potency [8] | Potency [9] | Potency [10]

C=CCS(=O)(=O)O
inactive: Potency [1] | outcome [2] | outcome [3] | Potency [4] | Potency [5] | activity change, positive = activation [6] 4.55% | Potency [7] | Potency [8] | Potency [9] | Potency [10]

CC(C)(CC(=O)O)C(=O)O
inactive: Potency [1] | outcome [2] | outcome [3] | Potency [4] | Potency [5] | activity change, positive = activation [6] 3.63% | Potency [7] | Potency [8] | Potency [9] | Potency [10]

O=C1OC(=O)C2CCCCC12 (stereo not given)
inactive: Potency [1] | outcome [2] | outcome [3] | Potency [4] | Potency [5] | activity change, positive = activation [6] -1.02% | Potency [7] | Potency [8] | Potency [9] | Potency [10]
